Only some compounds are listed: those with a hit (about 3.1% of all), similar ones and a draw of the others.
RAD54 branch: inhibitors of human RAD54 branch migration. Q92698. inhibition, % at 10.4 µM. RAD54 Holliday junction branch migration, FAM/BHQ fluorescence. 0.14% of 360,000 active. AID 602329;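 active = mean normalized replicate activity at least 40 and at least half of replicates scoring 40 or more; inconclusive = only one of the two criteria met; inactive = mean below 40 and under half of replicates reaching 40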;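 also: 0% = median of neutral control wells and 100% = median of positive control wells; inhibitors cause a drop in the FAM fluorescence signal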
RAD52 anneal inh: inhibitors of human RAD52 DNA annealing | P43351 | recombinant RAD52 DNA annealing, FRET fluorescence | inhibition, % at 18.7 µM | 0.46% of 360,000 active;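 active = every replicate showing at least 50% inhibition; inconclusive = mean inhibition at least 50% but not in every replicate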
dFosB activator: mouse delta FosB homodimer activation | P13346 | purified delta FosB, TAMRA-CDK5 oligo fluorescence polarization; percent of positive-control signal above neutral wells | activation, % at 25 µM | 0.99% of 340,000 active | AID 493131;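 active = mean activation above about 17%, with every replicate also reaching it, limit read from the data, passing the limit was not always enough; inconclusive = only one of the two conditions met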
Target sequence (P13346 whole entry, looked up): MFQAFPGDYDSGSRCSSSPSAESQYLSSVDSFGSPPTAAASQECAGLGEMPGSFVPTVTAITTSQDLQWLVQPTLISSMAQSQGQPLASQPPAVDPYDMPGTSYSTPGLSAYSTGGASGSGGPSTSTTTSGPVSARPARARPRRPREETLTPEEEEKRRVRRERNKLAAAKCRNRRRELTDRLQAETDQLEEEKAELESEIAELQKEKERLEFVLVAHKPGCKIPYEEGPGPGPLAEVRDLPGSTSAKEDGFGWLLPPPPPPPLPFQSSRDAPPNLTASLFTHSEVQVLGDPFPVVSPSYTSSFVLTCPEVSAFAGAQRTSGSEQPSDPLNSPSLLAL
INS-1E GSIS act: primary screen for activators of insulin secretion dependent on glucose, INS-1E cells, GLuc reporter luminescence; INS-1E GLuc reporter insulin secretion, 2-3 h; 0.61% of 370,000 active; activation, % at 16.6 µM;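 active = lowest replicate activation of at least 40%, so every replicate reaches that level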;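 also: 0% = median of neutral control wells and 100% = median of IBMX positive control wells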
MLL AF4-AF9 inh: blocks AF4 peptide binding to human AF9; P42568; inhibition, % at 10 µM; AlphaScreen, biotin-AF4 peptide binding to FLAG-AF9; 0.47% of 350,000 active; AID 651704;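 active = every replicate reaching a set inhibition limit, whatever the replicate mean, cut at about 25% in these data; inconclusive = mean inhibition reaches that limit but some replicates miss it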;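 also: 0% = plate neutral control median and 100% = total signal loss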
DENV2 CPE: DENV2-induced cell death inhibition; DENV2-infected cells, cytopathic effect rescue, plate reader; CPE inhibition, % at 9.99 µM; 1.7% of 350,000 active; in the data active = CPE inhibition above about 20%, passing the limit was not always enough; inconclusive = no clear call, values can overlap the other calls; tested in BHK-21 cells;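 also: 0% = median of neutral control wells and 100% = median of positive control wells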
Starred values were filed as active, the others as inactive; ? = inconclusive; · = no result given; ! = not confirmed by another sample.

SMILES	RAD54 branch	RAD52 anneal inh	dFosB activator	INS-1E GSIS act	MLL AF4-AF9 inh	DENV2 CPE
CC(=O)N(C)C[C@H]1Oc2cc(C#Cc3ccccn3)ccc2S(=O)(=O)N([C@@H](C)CO)C[C@H]1C	2	-11	·	17	-1	-15
CN(Cc1ccccc1)c1nc2c(c(=O)[nH]c(=O)n2C)n1C	-2	·	3	·	·	·
C[C@H]1CN([C@@H](C)CO)C(=O)Cc2cc(NS(=O)(=O)c3ccc(Cl)cc3)ccc2O[C@@H]1CN(C)Cc1ccc2c(c1)OCO2	7	-7	·	-15	2	23*
NC1=NC[C@H](c2ccccc2)N1CCCCC1CCCCC1	20	48	-13	285*	10	·
COc1cccc(C(=O)Nc2ccc3c(c2)C(=O)N(C)C[C@H](OC)[C@@H](C)CN(C(C)=O)[C@H](C)CO3)c1	-1	6	·	2	1	64*
CNC[C@@H]1OCCCC[C@H](C)Oc2ccc(NS(=O)(=O)c3c(C)noc3C)cc2C(=O)N([C@@H](C)CO)C[C@H]1C	-9	·	·	5	·	123*
COc1ccc(-c2cnc3c(c2)C(=O)N([C@@H](C)CO)C[C@H](C)[C@H](CN(C)C(=O)C2CC2)O3)cc1	·	·	·	7	·	·
CC(=O)N1Cc2cc(C(=O)NCC(F)(F)F)nc(-c3cccc(-c4cc5ccccc5o4)c3)c2[C@H]1CCO	·	4	·	9	20	25*!
Cc1noc(C)c1S(=O)(=O)N(C)C[C@H]1Oc2ccc(NS(C)(=O)=O)cc2C(=O)N([C@H](C)CO)C[C@@H]1C	·	·	·	-1	·	·
O=C(Nc1ccccc1)N1CCCCN2[C@H](CO)[C@H](c3ccc(-c4ccccc4F)cc3)[C@H]2C1	3	50*	·	-33	12	-5
C[C@@H]1CN([C@@H](C)CO)C(=O)c2cc(NC(=O)c3ccncc3)ccc2O[C@@H](C)CCCCO[C@@H]1CN(C)Cc1ccc(C(=O)O)cc1	3	59*	·	4	-3	-6
CO[C@H]1CN(C)C(=O)c2ccc(NC(=O)NC(C)C)cc2OC[C@H](C)N(CCC(F)(F)F)C[C@H]1C	6	-6	·	-15	0	55*
Cc1ccccc1NC(=O)c1c(C)nc(SCC(=O)OCc2ccccc2)c(C#N)c1-c1ccc(F)cc1	·	-6	8	·	-2	20*
CNC(=O)C[C@H]1CC[C@H]2[C@@H](COc3ccc(NS(=O)(=O)c4cccc(F)c4)cc3C(=O)N2C)O1	-13	-1	·	6	-1	4
C[C@H](CO)N1C[C@H](C)[C@@H](CN(C)C(=O)Nc2ccccc2)Oc2ccc(NC(=O)NC3CCCCC3)cc2CC1=O	9	9	·	-5	-4	-1
COc1cccc(NC(=O)Nc2ccc3c(c2)C(=O)N(C)C[C@H](OC)[C@@H](C)CN(C)[C@H](C)CO3)c1	4	94*	·	4	3	2
O=C(C1CC1)N1CC[C@@H]2[C@@H](CO)Nc3ccc(-c4cccc(F)c4)cc3[C@@H]21	-6	12	·	-10	1	18
COc1ccc(OC)c(NC(=O)CN2C(=O)COc3ccc(S(=O)(=O)N4CCCC4)cc32)c1	-5	-2	-8	7	35*	-3
Cc1noc(C)c1NC(=O)Nc1ccc2c(c1)C(=O)N([C@@H](C)CO)C[C@@H](C)[C@@H](CN(C)C(=O)Nc1ccccc1)OCCCC[C@@H](C)O2	0	-3	·	-6	-2	22*
COc1ccc(C[C@H]2CN3C(=NC[C@@H]3Cc3ccccc3)N2CCNC(=O)CCC2CCCCC2)cc1	21	26	10	155*	20	-7
CO[C@H]1CN(C)C(=O)c2cc(NC(C)=O)ccc2OC[C@H](C)N(C(=O)C2CCCCC2)C[C@@H]1C	6	-7	·	12	0	-1
CC(=O)Nc1ccc2nc(NC(=O)COc3ccc([N+](=O)[O-])cc3)sc2c1	·	-10	4	5	-1	·
Cc1noc(C)c1NC(=O)Nc1ccc2c(c1)C(=O)N(C)[C@H]1CC[C@H](CC(=O)Nc3ccccc3F)O[C@@H]1CO2	3	-8	·	3	·	?
O=C(Nc1ccc2c(c1)[C@H]1C[C@@H](CC(=O)N3CCc4ccccc4C3)O[C@@H](CO)[C@H]1O2)C1CCC1	0	3	·	-2	1	3
C[C@H]1CN([C@@H](C)CO)C(=O)c2cccc(NS(C)(=O)=O)c2O[C@@H]1CN(C)CC1CCCCC1	0	1	·	10	-1	-12
SMILES	RAD54 branch	RAD52 anneal inh	dFosB activator	INS-1E GSIS act	MLL AF4-AF9 inh	DENV2 CPE
C[C@@H]1CN([C@H](C)CO)C(=O)c2cc(NC(=O)Nc3ccccc3)ccc2O[C@H]1CN(C)C(=O)Nc1cccc2ccccc12	4	-2	·	12	0	19
CO[C@@H]1CN(C)C(=O)c2ccc(NC(=O)C3CC3)cc2OC[C@@H](C)N(Cc2cncnc2)C[C@@H]1C	·	·	·	6	·	·
O=S(=O)(c1ccc(F)cc1)N1C[C@@H]2N[C@H](C1)C2c1ccc(-c2ccc(F)cc2)cc1 (stereo partly drawn)	·	87*!	·	47	-5	8
CC(=O)NCCc1nc2ccccc2n1CCOc1cccc(C)c1	·	-13	-4	59*	6	0
COc1ccc(/C=C2\SC(N3CCCCC3)=NC2=O)cc1OC	12	-9	0	66*	-1	8
Cc1ccc(OCC(=O)NC(C)c2ccccc2)cc1 (stereo not drawn)	-1	-4	6	47*	-1	-6
COCC(=O)N1CC[C@@H]2[C@H]1c1cc(-c3cccc(C#N)c3)ccc1N[C@@H]2CO	4	-7	·	16	-1	-3
O=C(Cc1ccccc1)N1C[C@@H]2[C@H](c3ccccc31)[C@H](CO)N2C(=O)c1cccc(F)c1	-9	-13	·	3	-1	-10
Cc1ccc(S(=O)(=O)N(C)C[C@H]2Oc3ccc(NC(=O)Cn4cnnn4)cc3C(=O)N([C@H](C)CO)C[C@H]2C)cc1	3	-17	·	18	0	-7
Cc1ccc(S(=O)(=O)NC2=C(N3CCN(Cc4ccccc4)CC3)C(=O)c3ccccc3C2=O)cc1	4	-6	-4	0	35*	·
CO[C@@H]1CN(C)C(=O)c2ccc(NC(=O)c3cccc(F)c3)cc2OC[C@H](C)N(C(C)=O)C[C@@H]1C	6	-7	·	3	-1	34*
Cc1ccc(C(=O)NCC(=O)Nc2ccc(S(=O)(=O)Nc3cc(C)nc(C)n3)cc2)cc1	4	-9	0	8	-3	56*
CC(C)c1ccc(NC(=O)C[C@H]2CC[C@H]3[C@@H](COc4ccc(NC(=O)Nc5ccc(F)c(F)c5)cc4C(=O)N3C)O2)cc1	4	20	·	·	-7	-3
O=C(Nc1ccc(SC(F)F)cc1)C1CC(=O)N(Cc2ccccc2)C1 (stereo not drawn)	-2	-20	-4	2	-1	22*
CNC[C@H]1OCCCC[C@H](C)Oc2ccc(NS(C)(=O)=O)cc2C(=O)N([C@H](C)CO)C[C@@H]1C	6	-73	·	21	-5	4

From PubChem
